Data on 34 sequences can be found in the supplement of paper PMC3545927.

The list shows a part of the results. The true hit rate is not given.

In this experiment the target is furin, P09958. Description: furin cleavage Z-score vs untreated control; higher = more cleavage, active = 3.5 or more, inactive = 1 or less, 8 variable residues between constant flanks. An outline of the steps:
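Peptides 8 residues long, fused to a cDNA oligonucleotide, were fixed to magnetic beads by the N-terminus and exposed to purified furin. The 0.01 ml reactions contained 50 mM HEPES pH 7.5 with CaCl2 and NaCl at 1:10 enzyme:substrate and ran 7.5, 15 or 30 min. For the cleavage Z-score, log counts of sequenced released DNA were compared with furin-free reactions, lowess-adjusted and scaled by median absolute deviation.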

Sequence of furin, P09958 (P09958 whole entry, the tested form may be a part): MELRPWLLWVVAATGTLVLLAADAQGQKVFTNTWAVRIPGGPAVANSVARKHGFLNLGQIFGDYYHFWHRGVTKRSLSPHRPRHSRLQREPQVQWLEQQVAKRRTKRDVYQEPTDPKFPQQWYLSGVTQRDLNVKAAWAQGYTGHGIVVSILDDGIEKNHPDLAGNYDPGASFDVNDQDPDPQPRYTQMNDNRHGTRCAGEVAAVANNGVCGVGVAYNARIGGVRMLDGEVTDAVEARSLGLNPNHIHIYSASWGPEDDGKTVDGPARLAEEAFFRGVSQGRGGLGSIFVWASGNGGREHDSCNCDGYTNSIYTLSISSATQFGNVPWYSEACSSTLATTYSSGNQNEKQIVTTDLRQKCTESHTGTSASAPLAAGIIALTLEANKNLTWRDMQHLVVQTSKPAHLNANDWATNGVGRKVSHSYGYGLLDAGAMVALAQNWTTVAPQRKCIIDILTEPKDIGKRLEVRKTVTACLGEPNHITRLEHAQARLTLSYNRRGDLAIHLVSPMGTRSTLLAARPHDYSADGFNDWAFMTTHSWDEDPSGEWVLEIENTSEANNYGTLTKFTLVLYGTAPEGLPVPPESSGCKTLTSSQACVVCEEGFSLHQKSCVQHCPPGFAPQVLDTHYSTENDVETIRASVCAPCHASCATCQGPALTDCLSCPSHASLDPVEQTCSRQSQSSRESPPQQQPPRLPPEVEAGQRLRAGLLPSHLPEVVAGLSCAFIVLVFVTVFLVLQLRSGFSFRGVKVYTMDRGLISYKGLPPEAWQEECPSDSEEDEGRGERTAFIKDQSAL

Consider CAPVENLETTAGNASASA [HC759], for which the “furin cleavage Z-score” value is 0.416 (inactive) (7.5 min), 0.844 (inactive) (15 min) and 0.545 (inactive) (30 min).

CAYDVVCCSMAGNASASA [HC2109]: the “furin cleavage Z-score” value runs as follows: (7.5 min) 0.403 (inactive); (15 min) -1.03 (inactive); (30 min) -0.733 (inactive).

With CAPEGRTWAQAGNASASA [HC196], the “furin cleavage Z-score” value runs as follows: (7.5 min) 0.395 (inactive); (15 min) -0.56 (inactive); (30 min) -1.92 (inactive).

For the sequence CAPEGRRKRTAGNASASA [FS-1042], the “furin cleavage Z-score” value (7.5 min) is 7.2 (active), the “furin cleavage Z-score” value (15 min) was 9.98 (active) and the “furin cleavage Z-score” value (30 min) was 7.54 (active).

Turning to CAVDAETHVTAGNASASA [HC351], the “furin cleavage Z-score” value is -2.06 (inactive) (7.5 min), -2.12 (inactive) (15 min) and -1.23 (inactive) (30 min).

Regarding CARRKREVQMAGNASASA [FS-2779], the “furin cleavage Z-score” value was 6.69 (active) (7.5 min), 7.05 (active) (15 min) and 7 (active) (30 min).

CARRKREKTQAGNASASA [FS-3165]: the “furin cleavage Z-score” value by setting is: (7.5 min) 5.81 (active); (15 min) 8.48 (active); (30 min) 5.8 (active).

For CARRVRSYGQAGNASASA [FS-2084], the “furin cleavage Z-score” value reads like this: (7.5 min) 2.55; (15 min) 4.27 (active); (30 min) 5.55 (active).

Regarding CARRKRLPEMAGNASASA [FS-1778], the “furin cleavage Z-score” value reads like this: (7.5 min) 0.399 (inactive); (15 min) 0.463 (inactive); (30 min) -1.64 (inactive).

Take CALSKRSLRDAGNASASA [FS-1373]: the “furin cleavage Z-score” value is 4 (active) (7.5 min), 8.19 (active) (15 min) and 6.86 (active) (30 min).

Regarding CAVSKGWRLLAGNASASA [HC670], the “furin cleavage Z-score” value is 0.0516 (inactive) (7.5 min), -0.975 (inactive) (15 min) and -0.799 (inactive) (30 min).

CAWGENDTDVAGNASASA [HC425]: the “furin cleavage Z-score” value was -1.56 (inactive) (7.5 min), -0.446 (inactive) (15 min) and -2.12 (inactive) (30 min).

As to CALDGVRLHRAGNASASA [HC1223], the “furin cleavage Z-score” value by setting is: (7.5 min) -1.06 (inactive); (15 min) 0.461 (inactive); (30 min) -0.00108 (inactive).

Consider CALVVTSTWVAGNASASA [HC2145], for which the “furin cleavage Z-score” value reads like this: (7.5 min) -0.711 (inactive); (15 min) -0.969 (inactive); (30 min) -0.561 (inactive).

On to CAEVWTSTWVAGNASASA [HC2188], for which the “furin cleavage Z-score” value (7.5 min) was 0.933 (inactive), the “furin cleavage Z-score” value (15 min) is 0.313 (inactive) and the “furin cleavage Z-score” value (30 min) was 0.822 (inactive).

With CATEPCSGSWAGNASASA [HC1852], the “furin cleavage Z-score” value by setting is: (7.5 min) -0.934 (inactive); (15 min) -0.739 (inactive); (30 min) -1.88 (inactive).

On to CARRKRSPTQAGNASASA [FS-2069], for which the “furin cleavage Z-score” value runs as follows: (7.5 min) 11.3 (active); (15 min) 13.3 (active); (30 min) 8.55 (active).

For CARPVRDDSVAGNASASA [FS-3029], the “furin cleavage Z-score” value by setting is: (7.5 min) 0.58 (inactive); (15 min) -0.207 (inactive); (30 min) -0.229 (inactive).

In the case of CALSKRLGRSAGNASASA [FS-1644], the “furin cleavage Z-score” value is 9.63 (active) (7.5 min), 10.3 (active) (15 min) and 7.46 (active) (30 min).

Turning to CALKKRIKSVAGNASASA [FS-2123], the “furin cleavage Z-score” value is -0.488 (inactive) (7.5 min), -0.595 (inactive) (15 min) and 0.647 (inactive) (30 min).

Consider CARRKRSIEEAGNASASA [FS-2230], for which the “furin cleavage Z-score” value was 9.81 (active) (7.5 min), 9.11 (active) (15 min) and 9.55 (active) (30 min).

As for CALRKRDVSVAGNASASA [FS-1676], the “furin cleavage Z-score” value was 4.02 (active) (7.5 min), 6.7 (active) (15 min) and 7 (active) (30 min).

For CAEVPCHRLSAGNASASA [HC2385], the “furin cleavage Z-score” value is, setting by setting: (7.5 min) 0.65 (inactive); (15 min) 0.937 (inactive); (30 min) 2.67.

Regarding CAVAKAVDFIAGNASASA [HC755], the “furin cleavage Z-score” value (7.5 min) was -0.603 (inactive), the “furin cleavage Z-score” value (15 min) is -0.471 (inactive) and the “furin cleavage Z-score” value (30 min) was -1.43 (inactive).

In the case of CALRKRLTPLAGNASASA [FS-1883], the “furin cleavage Z-score” value was -1.32 (inactive) (7.5 min), -0.87 (inactive) (15 min) and 0.456 (inactive) (30 min).

On to CARRVRSVILAGNASASA [FS-2301], for which the “furin cleavage Z-score” value is, setting by setting: (7.5 min) -0.109 (inactive); (15 min) -0.0349 (inactive); (30 min) 1.3.

With CARASRDSSEAGNASASA [FS-2892], the “furin cleavage Z-score” value is -0.582 (inactive) (7.5 min), 0.0813 (inactive) (15 min) and -0.0253 (inactive) (30 min).

On to CARRVRSAEEAGNASASA [FS-2376], for which the “furin cleavage Z-score” value runs as follows: (7.5 min) 7.77 (active); (15 min) 9.29 (active); (30 min) 6.7 (active).

As for CARMKRKVGAAGNASASA [FS-1752], the “furin cleavage Z-score” value was 2.2 (7.5 min), 4.54 (active) (15 min) and 4.95 (active) (30 min).

CARALRNVWQAGNASASA [FS-1682]: the “furin cleavage Z-score” value (7.5 min) is -1.32 (inactive), the “furin cleavage Z-score” value (15 min) was 1.58 and the “furin cleavage Z-score” value (30 min) is 0.167 (inactive).

Take CARASRDVAQAGNASASA [FS-1686]: the “furin cleavage Z-score” value runs as follows: (7.5 min) 3.28; (15 min) 3.03; (30 min) 3.8 (active).

As for CARRVRSRTHAGNASASA [FS-3071], the “furin cleavage Z-score” value runs as follows: (7.5 min) 0.143 (inactive); (15 min) 0.522 (inactive); (30 min) 1.9.

CARQPRLVGAAGNASASA [FS-2171]: the “furin cleavage Z-score” value reads like this: (7.5 min) -0.691 (inactive); (15 min) -0.656 (inactive); (30 min) -0.39 (inactive).

CALRKRLLRDAGNASASA [FS-686]: the “furin cleavage Z-score” value is, setting by setting: (7.5 min) 9.49 (active); (15 min) 11.5 (active); (30 min) 8.89 (active).
